This note sets out measurements from the supplement of paper PMC12297408.

Counter-ions that a name gives are not always drawn. Unmarked numbers belong to inactive results.

The assay deals with Plasmodium falciparum NF54/iGP1_RE9H ulg8 stage V gametocytes. Kind of assay: gametocyte viability (luciferase signal relative to DMSO control) (% of DMSO control); higher = less gametocytocidal activity, active = 50 or less. The conditions noted are these: exposure time: 72 h. On the procedure: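 Synchronous P. falciparum NF54/iGP1_RE9H ulg8 mature stage V gametocytes (day 12) were exposed to Cayman Epigenetics Screening Library compounds at 10 µM or 1 µM for 72 h at 37 °C. Viability was read as RE9H luciferase bioluminescence, normalised to DMSO plate controls (100%); 50 µM methylene blue was the positive control.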

Consider `Nc1ccccc1NC(=O)c1ccc(CNC(=O)OCc2cccnc2)cc1`, for which the gametocyte viability (concentration: 1 µM) was 83.8 and the gametocyte viability (concentration: 10 µM) is 88.

For the compound `CN(C)CCCNC(=O)c1ccc(-c2cc(O)c3ncccc3c2)cc1`, the gametocyte viability is 85.2 (concentration: 1 µM) and 49.8 (active) (concentration: 10 µM).

Consider `CN(C)Cc1c(C(=O)NCCOc2ccc(C(=O)NO)cc2)oc2ccccc12`, for which the gametocyte viability was 65.8 (concentration: 1 µM) and 59 (concentration: 10 µM).

For `CC(=O)SCC(=O)c1ccc(NS(=O)(=O)c2ccc(OCCCN(C)C)cc2)nc1`, the gametocyte viability (concentration: 1 µM) was 83.8 and the gametocyte viability (concentration: 10 µM) is 85.4.

As to `Cc1noc(C)c1-c1ccc(-c2nc3cnccn3c2NC(C)(C)C)cc1`, the gametocyte viability by setting is: (concentration: 1 µM) 84.1; (concentration: 10 µM) 64.8.

On to `O=C(NO)c1cccc(C(=O)NCCc2ccccc2)c1`, for which the gametocyte viability (concentration: 1 µM) was 98.3 and the gametocyte viability (concentration: 10 µM) was 64.6.

`CCCC(=O)[O-].[Na+]` [Sodium Butyrate]: the gametocyte viability reads like this: (concentration: 1 µM) 83.8; (concentration: 10 µM) 84.7.

Regarding `CCOC(=O)NNc1nncc2ccccc12` [Todralazine (hydrochloride)], the gametocyte viability by setting is: (concentration: 1 µM) 89.5; (concentration: 10 µM) 89.1.

As to `Cn1cc(CCn2cnc(-c3cnn(C)c3)c2-c2ccc(C#N)cc2)cn1`, the gametocyte viability is 91.3 (concentration: 1 µM) and 89.1 (concentration: 10 µM).

For the compound `CN1CCN(c2ccc(-c3cccc(CN4CCOCC4)c3)cc2NC(=O)c2c[nH]c(=O)cc2C(F)(F)F)CC1`, the gametocyte viability (concentration: 1 µM) is 89.4 and the gametocyte viability (concentration: 10 µM) was 94.1.

For `O=C(CCCCCCC(=O)Nc1ccccc1)NO`, the gametocyte viability is, setting by setting: (concentration: 1 µM) 86.4; (concentration: 10 µM) 56.2.

With `C/C(=N\NC(=O)c1cccc(S(=O)(=O)N2CCOCC2)c1)c1cc(Cl)ccc1O`, the gametocyte viability (concentration: 1 µM) is 89.1 and the gametocyte viability (concentration: 10 µM) was 85.8.

Consider `CCC(CC)(NC(=O)C(C)C)C(=O)N[C@@H](CCCN=C(N)N)C(=O)NC1(C(=O)NC(c2ccc(F)cc2)c2ccc(F)cc2)CCCC1`, for which the gametocyte viability runs as follows: (concentration: 1 µM) 82.6; (concentration: 10 µM) 82.6.

On to `CCCNNC(=O)c1ccc(CNC(=O)/C=C/c2ccccc2)cc1` [HDAC3 Inhibitor], for which the gametocyte viability is, setting by setting: (concentration: 1 µM) 83.6; (concentration: 10 µM) 93.8.

Turning to `CN=C(NC)NCCCNCCCNCCCNC(=NC)NC` [Lysine-specific Demethylase Inhibitor (1C) (hydrochloride)], the gametocyte viability (concentration: 1 µM) was 85.5 and the gametocyte viability (concentration: 10 µM) is 81.1.

For the compound `CC(C)(C)c1ccc(C(=O)NC(=S)Nc2ccc(N)cc2)cc1` [Tenovin-3], the gametocyte viability (concentration: 1 µM) was 92.2 and the gametocyte viability (concentration: 10 µM) was 79.2.

`COc1cc2c(NC3CCN(C4CCCCC4)CC3)nc(N3CCCN(C(C)C)CC3)nc2cc1OCCCN1CCCCC1`: the gametocyte viability (concentration: 1 µM) was 75.5 and the gametocyte viability (concentration: 10 µM) was 13.4 (active).

Turning to `O=Nc1ccc(O)c2ncccc12` [5-Nitroso-8-quinolinol], the gametocyte viability is 88.4 (concentration: 1 µM) and 11.5 (active) (concentration: 10 µM).

Consider `O=C([C@@H](Cc1cccc(C(F)(F)F)c1)NS(=O)(=O)c1cc(F)c2c(c1)CCNC2)N1CCCC1` [(R)-PFI-2 (hydrochloride)], for which the gametocyte viability runs as follows: (concentration: 1 µM) 85.2; (concentration: 10 µM) 77.8.

On to `COc1cc(OC)c2c(=O)[nH]c(-c3cc(C)c(OCCO)c(C)c3)nc2c1`, for which the gametocyte viability (concentration: 1 µM) is 94.1 and the gametocyte viability (concentration: 10 µM) is 92.5.

For `CC1(C)C(=O)NC2=C1C(=O)C(=O)c1ccccc12`, the gametocyte viability by setting is: (concentration: 1 µM) 88.9; (concentration: 10 µM) 85.2.

On to `Cn1c(=O)cc(C(=O)Nc2ccc3c(c2)OCCO3)c2ccccc21`, for which the gametocyte viability is 82.8 (concentration: 1 µM) and 86.7 (concentration: 10 µM).

With `CC(C)Oc1ccc(-c2c[nH]cc2CN(C)CCN)cc1` [MS023 (hydrochloride)], the gametocyte viability is 64.4 (concentration: 1 µM) and 30.3 (active) (concentration: 10 µM).

As for `COc1cc(-c2cn(C)c(=O)c3cnccc23)c(OC)cc1CN(C)C`, the gametocyte viability is, setting by setting: (concentration: 1 µM) 86.9; (concentration: 10 µM) 85.8.

`O=C(CCCCCCC(=O)Nc1ccc(I)cc1)NO` [4-iodo-SAHA]: the gametocyte viability by setting is: (concentration: 1 µM) 88.3; (concentration: 10 µM) 67.2.

For the compound `CC(/C=C/C(=O)NO)=C\[C@@H](C)C(=O)c1ccc(N(C)C)cc1` [Trichostatin A], the gametocyte viability (concentration: 1 µM) was 53.7 and the gametocyte viability (concentration: 10 µM) is 35.4 (active).

For `Cc1ccc(NC(=O)CCCCCC(=O)Nc2ccccc2N)cc1` [Pimelic Diphenylamide 106], the gametocyte viability (concentration: 1 µM) was 86.8 and the gametocyte viability (concentration: 10 µM) was 89.

For `CC(C)C(=O)SCCCCCCC(=O)Nc1nc(-c2ccccc2)cs1`, the gametocyte viability is 82.8 (concentration: 1 µM) and 79.7 (concentration: 10 µM).

For `Cc1nn(C)cc1CN1CCC(c2ccc(C(=O)Nc3ccccc3N)cc2)CC1`, the gametocyte viability runs as follows: (concentration: 1 µM) 86; (concentration: 10 µM) 90.2.

As to `CCC(=O)N1CCOc2c(cc(-c3ccc(OC)c(OC)c3)cc2OC[C@H]2CCCN(C)C2)C1` [I-CBP112 (hydrochloride)], the gametocyte viability reads like this: (concentration: 1 µM) 84.5; (concentration: 10 µM) 86.9.

`Nc1ccc(S(=O)(=O)NCCc2ccccc2)cc1`: the gametocyte viability runs as follows: (concentration: 1 µM) 84.2; (concentration: 10 µM) 86.3.

With `O=C1/C(=C/c2ccc(O)c(Br)c2)CCC/C1=C\c1ccc(O)c(Br)c1` [HAT Inhibitor II], the gametocyte viability was 89.2 (concentration: 1 µM) and 83.2 (concentration: 10 µM).

As for `Cn1cc(CNCC2CCN(c3ncc(C(=O)NO)cn3)CC2)c2ccccc21`, the gametocyte viability by setting is: (concentration: 1 µM) 62; (concentration: 10 µM) 66.3.
